Holding throughout (test): NCI-60 one-dose screen, 48 h (100 = growth as untreated, 0 = no growth, -100 = all killed)
What all share (conditions): 10 µM unless noted

Experiment [1] relates to HCT-15 colon.
In experiment [2] the test system is HT29 colon.
Experiment [3] has as its system SNB-75 CNS.
Experiment [4] has as its system SNB-19 CNS.
For experiment [5], the system named is U251 CNS.
For experiment [6], the system named is PC-3 prostate.
For experiment [7], the system named is SK-MEL-5 melanoma.
In experiment [8] the test system is UACC-62 melanoma.
The test system of experiment [9] is LOX IMVI melanoma.
Experiment [10] has as its system SK-MEL-28 melanoma.
Experiment [11] has as its system SK-MEL-2 melanoma.
Experiment [12] relates to EKVX NSCLC.
Experiment [13] has as its system SN12C renal.
The test system of experiment [14] is UO-31 renal.
The subject of experiment [15] is TK-10 renal.
Experiment [16] concerns ACHN renal.
The test system of experiment [17] is CAKI-1 renal.
In experiment [18] the test system is CCRF-CEM leukemia.
The subject of experiment [19] is MOLT-4 leukemia.
The test system of experiment [20] is A498 renal.

This is part of a sample that, as a whole, favours compounds with a hit. Of some 83,000 tested, about 20% had one in any assay.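 Each cell line was grown in a 96-well plate and treated with one concentration of compound for 48 hours. Values below 10 were considered active.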 Unmarked numbers belong to inactive results. Calls of active or inactive are those of the source.

For the molecule `Cc1cc2ccccn2c1C(=O)c1ccc(C(=O)c2ccccc2)cc1`, the growth in experiment [1] is 85.5%; in experiment [2] it was 82%; in experiment [3], 93.5%; in experiment [4], 86.1%; in experiment [5] it was 86.2%; in experiment [6], 85.2%. Also, the growth is 98.4% in [7]; 75.1% in experiment [8]; 92.1% in experiment [9]; 89.7% in experiment [10]; 15% in [11]; 91.8% in [12]. Moreover, the growth in [13] is 94.5%; in experiment [14], 62.5%; in [15] it was 98.7%; in experiment [16], 93%; in experiment [17] it was 106%; in experiment [18], 86.6%. Besides, the growth in experiment [19] is 78.4%.

As to `Cc1cc(C)c(C(=O)c2cccs2)c(C)c1`, the growth in experiment [1] is 102%; in experiment [2], 98.4%; in experiment [3] it was 86.2%; in experiment [4], 99.6%; in experiment [5], 97.5%; in [6], 89.5%. For the same molecule, the growth in experiment [7] was 109%; in experiment [8], 97%; in [9], 102%; in [10], 114%; in experiment [11], 100%; in [12], 117%. Also, the growth is 94% in experiment [13]; 67.8% in [14]; 96.2% in experiment [15]; 108% in [16]; 95.2% in [17]; 97.9% in experiment [18]. In addition, the growth in [19] was 104%.

With `CC1c2ccccc2-c2ccccc2N1C` (configuration not stated), the growth in experiment [1] is 102%; in experiment [2], 102%; in experiment [3] it was 105%; in [4] it was 97.3%; in [5], 99.2%; in experiment [6], 83.9%. Besides, the growth is 107% in [7]; 86.6% in experiment [8]; 94.6% in experiment [9]; 119% in experiment [10]; 101% in experiment [11]; 124% in [12]. For the same molecule, the growth was 89.6% in experiment [13]; 70.7% in experiment [14]; 94.3% in [15]; 103% in experiment [16]; 95.7% in [17]; 101% in experiment [18]. In addition, the growth in experiment [19] is 103%.

Regarding `COc1ccc2c(c1)[n+](=O)c(/C=C/C(=O)c1cc(OC)c(OC)c(OC)c1)c(C)n2[O-]`, the growth in experiment [1] is 11%; in [2], 47%; in experiment [3], 68.7%; in [4] it was 97%; in experiment [5], 53.7%; in [6], 55.2%. Also, the growth was 93.4% in experiment [7]; 63.8% in experiment [8]; 51.3% in experiment [9]; 71.6% in [10]; 56% in experiment [11]; 71.3% in experiment [12]. In addition, the growth in [13] was 40.5%; in [14], 49.1%; in experiment [15], 62.9%; in [16], 47.7%; in experiment [20], 99.3%; in [18], -25.9% (active). The growth in experiment [19] was 0.943% (active).

Regarding `Nc1ccc2c(c1)C(=O)c1cc(Cl)c(Cl)cc1-2`, the growth was 103% in experiment [1]; 104% in [2]; 68.7% in experiment [3]; 96.6% in experiment [4]; 90.4% in experiment [5]; 74.9% in [6]. For the same molecule, the growth in experiment [7] is 98%; in [8], 77.9%; in experiment [9] it was 86%; in experiment [10], 122%; in experiment [11], 95.8%; in experiment [12] it was 74.1%. For the same molecule, the growth is 90.8% in experiment [13]; 49.9% in [14]; 113% in experiment [15]; 92.1% in experiment [16]; 70.4% in experiment [17]; 82.8% in experiment [18]. Besides, in experiment [19], the growth is 77.1%.

Take `Cc1ccc(-c2csc(N)n2)cc1`: the growth in experiment [1] was 99.9%; in [2], 93.6%; in experiment [3] it was 93.2%; in [4], 98.1%; in [5] it was 92.9%; in [6], 91.2%. In addition, the growth in experiment [7] is 97.1%; in experiment [8], 99%; in [9], 101%; in experiment [10] it was 110%; in experiment [11] it was 107%; in experiment [12] it was 104%. In addition, the growth in [13] is 96%; in [14], 88.6%; in experiment [15], 97.2%; in experiment [16] it was 97.7%; in experiment [17] it was 99.2%; in [18], 92%. Also, the growth in [19] was 90.3%.

As to `COCCOCCOCCOCCOc1ccc2c(c1)C(=O)c1nc3ncccc3c(=O)n1-2`, the growth in experiment [1] was -95.6% (active); in experiment [2], -39.3% (active); in experiment [3], -61.1% (active); in [4] it was -87% (active); in experiment [5] it was -63.6% (active); in [6], -8.58% (active). Moreover, the growth in [7] is -100% (active); in experiment [8], -97.2% (active); in experiment [9] it was -87.7% (active); in experiment [10], -75.3% (active); in [11], 6.22% (active); in experiment [12] it was 10.5%. Besides, the growth in [13] was -93% (active); in experiment [14] it was -7.56% (active); in experiment [15], -77.4% (active); in experiment [16], -19.5% (active); in experiment [20], -100% (active); in experiment [18], 5.42% (active). The growth in [19] is -28.7% (active).

For `O=C(c1ccccc1)c1ccc(Oc2ccc([N+](=O)[O-])cc2[N+](=O)[O-])cc1`, the growth was 2.7% (active) in experiment [1]; 2.81% (active) in experiment [2]; 85.2% in experiment [3]; 77.4% in [4]; 35% in experiment [5]; 75.4% in experiment [6]. Moreover, the growth in [7] is 32.2%; in [8], 62%; in experiment [9], 5.97% (active); in experiment [10] it was 101%; in experiment [11], 34.9%; in [12], 99.6%. Besides, the growth in experiment [13] is 71.6%; in experiment [14] it was 48.7%; in [15], 83.4%; in experiment [16] it was 50.4%; in experiment [17], 27.3%; in experiment [18] it was 27.4%. Further, the growth in experiment [19] is 78.3%.

These data come from PubChem BioAssay (NCI).
